Activity calls are given as the source filed them.
Experiments:
[1] = system: Human papillomavirus type 1a protein E7 (residues 44-93); experiment: small molecules binding HPV E7 44-93 – biochemical, small-molecule microarray, residues 44-93, 635 nm fluorescence, primary screen (AID 1108); conditions: fluorescence 635 nm, higher = more signal;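 also: E7 fragment applied at 1 µg/mL in TBST for 1 h at 4 C; score combines spot fluorescence with its signal to noise ratio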
[2] = hepatitis C replication reporter changes, two-sided – Huh7 cells, luciferase reporter, HCV replication inhibitor project, primary screen (AID 1109); conditions: Huh7 HCV replicon luciferase reporter, 48 h; higher = more signal;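 also: huh7 hepatoma cells harbouring a luciferase neomycin HCV replicon reporter; luciferase luminescence as measure of HCV replicon replication; test concentration not given here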
[3] = molecular target: Left-right determination factor 2 (Homo sapiens) (UniProt O00292); experiment: small molecules binding LEFTY2 protein – biochemical, small-molecule microarray, 635 nm fluorescence scan, primary screen (AID 1110); conditions: higher = more signal
[4] = molecular target: Calmodulin-1 (Homo sapiens) (UniProt P0DP23); experiment: small molecules binding calmodulin-1 with EGTA – biochemical, small-molecule microarray, Cy5-labelled CALM1, profiling panel (AID 1111); conditions: Cy5-CALM1 binding fluorescence, higher = more signal;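 also: labelled calmodulin applied in Tris saline Tween buffer holding calcium plus EGTA and DTT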
[5] = molecular target: Calmodulin-1 (Homo sapiens) (UniProt P0DP23); experiment: small molecules binding Ca-loaded calmodulin-1 – biochemical, small-molecule microarray, Cy5-labelled CALM1, plus calcium, artefact control for SMM control-protein annotation, profiling panel (AID 1112); conditions: Cy5-CALM1 binding fluorescence, higher = more signal;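 also: score merges spot fluorescence with signal to noise from triplicate slides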
[6] = probe aWnt5a binding to arrayed compounds – biochemical, biotinylated probe, 635/667 nm fluorescence, primary screen (AID 1113); conditions: small-molecule microarray, higher = more signal;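 also: score merges 667 nm fluorescence intensity with signal-to-noise per printed feature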
[7] = probe aShh binding to arrayed compounds – biochemical, biotinylated probe, 635/667 nm fluorescence, primary screen (AID 1114); conditions: small-molecule microarray, higher = more signal;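 also: probe is biotin-labelled aShh protein from a stem cell growth factor screen; measures binding of labelled protein to compounds printed on the slide; score merges feature fluorescence at 667 nm with signal-to-noise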
[8] = probe aNog binding to arrayed compounds – biochemical, biotinylated probe, 635/667 nm fluorescence, primary screen (AID 1115); conditions: small-molecule microarray, higher = more signal;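 also: probe is biotinylated aNog protein used at 0.15 µg/mL for 1 h at 4 C; z-score combines 667 nm fluorescence of each spot with its signal to noise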
[9] = molecular target: Torsin-1A-interacting protein 1 (Homo sapiens) (UniProt Q5JTV8); experiment: compound microarray binding of lysate hLAP1 – cell lysate, small-molecule microarray, COS7 lysate, 635/667 nm fluorescence, primary screen (AID 1116); conditions: 635 nm fluorescence, higher = more signal
[10] = molecular target: Alpha-bungarotoxin (Bungarus multicinctus) (UniProt P60615); experiment: compounds binding labelled alpha-BTX control protein – biochemical, small-molecule microarray, Alexa647 label, 635/667 nm fluorescence, artefact control for SMM control protein annotation, profiling panel (AID 1117); conditions: alpha-BTX-A647 binding fluorescence, higher = more signal
[11] = molecular target: Albumin (Bos taurus) (UniProt P02769); experiment: compounds binding labelled BSA control protein – biochemical, small-molecule microarray, Alexa647 label, 635/667 nm fluorescence, artefact control for SMM control protein annotation, profiling panel (AID 1118); conditions: BSA-A647 binding, fluorescence 635 nm, higher = more signal;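 also: score merges 667 nm emission intensity and signal-to-noise per printed compound spot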
[12] = probe aXIP binding to arrayed compounds – biochemical, NeuroSMM set, 635/667 nm fluorescence, primary screen (AID 1119); conditions: small-molecule microarray, higher = more signal, called active from +8 up or from −8 down;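 also: probe is the protein aXip251-270 applied at 1 µg/mL to compound-printed slides; binding of probe to printed compounds measured as 667 nm fluorescence plus signal to noise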
[13] = probe aNOTCH3 binding on compound microarray – biochemical, small-molecule microarray, 635/667 nm fluorescence, primary screen (AID 1120); conditions: higher = more signal;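 also: probe is a biotin-tagged antibody raised against NOTCH3 rather than NOTCH3 protein; score merges spot fluorescence near 667 nm with spot signal to noise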
[14] = probe aNOTCH2 binding on compound microarray – biochemical, small-molecule microarray, 635/667 nm fluorescence, primary screen (AID 1121); conditions: higher = more signal;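 also: score merges feature fluorescence read at 667 nm with its signal to noise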
[15] = molecular target: Carbonic anhydrase 2 (Homo sapiens) (UniProt P00918); experiment: compounds binding carbonic anhydrase 2 – biochemical, small-molecule microarray, Alexa647-labelled CAII, profiling panel (AID 1122); conditions: CAII-A647 binding fluorescence, higher = more signal
[16] = COS7 lysate on small-molecule microarray, probe aHis, 635 nm (AID 1123); conditions: COS7 cell lysate, fluorescence, higher = more signal;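 also: z-score combines 667nm fluorescence intensity with signal-to-noise per printed compound spot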
[17] = probe aLAP1 signal on lysate-treated microarray – cell lysate, small-molecule microarray, COS7 lysate, primary screen (AID 1124); conditions: probe aLAP1, fluorescence, higher = more signal;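 also: lysate comes from COS7 cells expressing LAP1 and is applied at 0.3 µg/mL; score merges spot fluorescence near 667 nm with signal-to-noise over triplicate slides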
[18] = system: Sam68 (KHDRBS1); experiment: compounds binding KHDRBS1 protein – biochemical, small-molecule microarray, 635 nm fluorescence, primary screen (AID 1125); conditions: higher = more signal;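 also: score merges 667 nm channel intensity with signal to noise over triplicate slides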
[19] = system: Chordin-like protein 2 (CHRDL2); experiment: compounds binding chordin-like 2 – biochemical, small-molecule microarray, 635 nm fluorescence, primary screen (AID 1126); conditions: fluorescence 635 nm, higher = more signal;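 also: printed compound slides probed with Chrdl2 protein at 4 µg/mL for 1 h at 4 C; score merges 667 nm emission intensity with signal to noise over three replicate slides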
[20] = molecular target: Concanavalin-A (Canavalia ensiformis) (UniProt P02866); experiment: compounds binding concanavalin A lectin – biochemical, small-molecule microarray, Alexa647 label, 635 nm, artefact control for SMM control protein annotation, primary screen (AID 1127); conditions: ConA-A647 binding fluorescence, higher = more signal;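 also: z combines 667 nm emission intensity with signal-to-noise across three replicate slides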
Chain of Concanavalin-A (Canavalia ensiformis) (P02866 whole entry, looked up): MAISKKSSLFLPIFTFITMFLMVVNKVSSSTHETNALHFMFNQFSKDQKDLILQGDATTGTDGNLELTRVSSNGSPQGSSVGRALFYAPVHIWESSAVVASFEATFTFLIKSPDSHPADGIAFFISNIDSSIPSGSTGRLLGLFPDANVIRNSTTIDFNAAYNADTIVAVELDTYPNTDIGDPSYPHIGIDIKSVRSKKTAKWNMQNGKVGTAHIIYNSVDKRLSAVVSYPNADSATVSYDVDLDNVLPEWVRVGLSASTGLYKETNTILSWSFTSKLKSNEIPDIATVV

Chain of Albumin (Bos taurus) (P02769 whole entry, looked up): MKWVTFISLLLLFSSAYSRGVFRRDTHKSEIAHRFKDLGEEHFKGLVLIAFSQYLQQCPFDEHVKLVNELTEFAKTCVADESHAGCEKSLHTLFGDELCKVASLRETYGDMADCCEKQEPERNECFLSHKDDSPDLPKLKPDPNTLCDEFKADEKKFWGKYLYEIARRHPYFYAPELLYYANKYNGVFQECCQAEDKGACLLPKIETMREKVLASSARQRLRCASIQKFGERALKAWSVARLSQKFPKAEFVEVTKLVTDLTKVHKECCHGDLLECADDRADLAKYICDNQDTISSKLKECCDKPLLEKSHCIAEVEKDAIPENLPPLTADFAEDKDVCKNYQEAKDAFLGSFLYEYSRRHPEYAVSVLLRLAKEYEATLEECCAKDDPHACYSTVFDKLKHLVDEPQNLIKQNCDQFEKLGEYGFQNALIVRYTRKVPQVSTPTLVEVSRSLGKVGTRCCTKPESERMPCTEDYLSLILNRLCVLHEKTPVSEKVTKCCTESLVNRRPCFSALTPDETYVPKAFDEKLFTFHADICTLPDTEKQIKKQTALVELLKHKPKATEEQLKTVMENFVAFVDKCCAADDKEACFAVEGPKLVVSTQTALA
Chain of Alpha-bungarotoxin (Bungarus multicinctus) (P60615 whole entry, looked up): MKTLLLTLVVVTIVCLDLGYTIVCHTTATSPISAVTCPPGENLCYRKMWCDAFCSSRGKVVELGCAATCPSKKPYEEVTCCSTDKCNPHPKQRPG
Chain of Left-right determination factor 2 (Homo sapiens) (O00292 whole entry, looked up): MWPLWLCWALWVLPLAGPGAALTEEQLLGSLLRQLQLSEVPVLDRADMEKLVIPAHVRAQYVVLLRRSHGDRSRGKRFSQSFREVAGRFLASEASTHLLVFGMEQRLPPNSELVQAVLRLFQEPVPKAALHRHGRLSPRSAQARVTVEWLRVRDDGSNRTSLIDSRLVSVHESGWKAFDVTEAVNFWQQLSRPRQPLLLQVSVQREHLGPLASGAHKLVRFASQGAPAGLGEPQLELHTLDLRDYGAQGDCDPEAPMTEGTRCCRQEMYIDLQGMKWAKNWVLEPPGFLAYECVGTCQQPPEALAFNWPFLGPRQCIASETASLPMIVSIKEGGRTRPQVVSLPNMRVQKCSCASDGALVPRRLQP
Chain of Torsin-1A-interacting protein 1 (Homo sapiens) (Q5JTV8 whole entry, looked up): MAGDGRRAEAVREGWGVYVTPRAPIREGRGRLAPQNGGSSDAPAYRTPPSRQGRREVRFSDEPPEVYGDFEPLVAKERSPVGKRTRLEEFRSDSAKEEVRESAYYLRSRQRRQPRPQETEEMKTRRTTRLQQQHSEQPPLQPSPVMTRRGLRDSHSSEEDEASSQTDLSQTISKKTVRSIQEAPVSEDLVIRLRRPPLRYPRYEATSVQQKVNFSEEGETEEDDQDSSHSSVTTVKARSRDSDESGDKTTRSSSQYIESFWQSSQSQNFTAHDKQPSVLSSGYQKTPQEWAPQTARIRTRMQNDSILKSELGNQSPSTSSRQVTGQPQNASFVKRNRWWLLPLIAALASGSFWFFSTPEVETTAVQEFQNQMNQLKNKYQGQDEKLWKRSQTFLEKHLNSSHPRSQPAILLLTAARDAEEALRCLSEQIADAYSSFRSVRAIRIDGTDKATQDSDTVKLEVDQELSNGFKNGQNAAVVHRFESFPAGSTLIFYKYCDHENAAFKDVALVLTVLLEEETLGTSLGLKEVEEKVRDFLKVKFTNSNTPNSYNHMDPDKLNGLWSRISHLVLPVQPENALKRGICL

SMILES | composite z-score [1] | z-score [2] | composite z-score [3] | composite z-score [4] | composite z-score [5] | composite z-score [6] | composite z-score [7] | composite z-score [8] | composite z-score [9] | composite z-score [10] | composite z-score [11] | composite Z-score [12] | composite z-score [13] | composite z-score [14] | composite z-score [15] | composite z-score [16] | composite z-score [17] | composite z-score [18] | composite z-score [19] | composite z-score [20]
COC(=O)[C@@]1(Cc2ccc(OC)cc2)[C@H]2c3cc(C(=O)N(C)C)n(CCO)c3C[C@H]2CN1C(=O)c1ccccc1 | -0.317 | -0.441 | -0.511 | 1.67 | 1.1 | -0.0398 | 0.0044 | -0.426 | 3.28 | 1.18 | 0.625 | 0.126 (inactive) | -0.102 | 0.257 | 0.935 | 1.19 | 0.971 | -0.924 | -0.784 | 0.001
COCCOC(=O)N1C(=O)[C@@]2(c3cc(C#CC4=CCCCC4)ccc31)[C@H](c1ccc(O)cc1)N1[C@H](c3ccccc3)[C@H](c3ccccc3)OC(=O)[C@H]1[C@@H]2C(=O)N1CCN(c2ncccn2)CC1 | -0.444 | -0.131 | -0.742 | -0.676 | 0.451 | -0.195 | -0.138 | -0.445 | -0.201 | -1.11 | -1.34 | -0.551 (inactive) | -0.345 | -0.156 | -0.391 | -0.147 | 0.601 | -0.535 | -1.21 | -0.217
COc1ccc(-c2cc3c(c(CCc4ccccc4)n2)[Si](C(C)C)(C(C)C)OC3)cn1 | -0.681 | -0.42 | 0.209 | -0.113 | 0.151 | -0.15 | -0.147 | -0.115 | -0.0389 | 0.104 | -0.0428 | 0.147 (inactive) | -0.152 | -0.169 | -0.173 | 0.132 | -0.376 | -0.296 | 0.105 | -0.0689
COc1cc(CO)cc(I)c1O[C@H]1C=C(C(=O)NCCO)C[C@@H](NCc2ccc(F)cc2)[C@@H]1O | -1.08 | -4.07 | 0.275 | 0.433 | -0.918 | -0.202 | 0.0684 | -0.506 | 0.0217 | 0.2 | -1.03 | 0.328 (inactive) | -0.118 | -0.148 | 0.223 | 0.369 | 0.205 | 0.352 | 0.306 | 0.0901
COc1ccc(NC(=O)O[C@H]2[C@H](OC(=O)Nc3ccccc3)[C@H](OC(=O)Nc3ccccc3)[C@@H](OC)O[C@@H]2CO)cc1 | 1.25 | -2.76 | 0.249 | 0.692 | -0.17 | 0.161 | 0.163 | -0.413 | 0.634 | 1.12 | 0.693 | 1.58 (inactive) | 0.861 | 0.28 | 0.703 | 2.87 | 0.197 | 1.31 | 0.181 | 0.946
C=CCN1C(=O)[C@@]2(O[C@@H](CCn3cc([C@H](O)c4ccccc4)nn3)[C@H]([Si](C)(C)c3ccc(OC)cc3)[C@H]2C)c2cc(N3CCC3=O)ccc21 | 0.627 | -3.39 | 0.225 | 0.249 | 0.294 | -0.15 | -0.138 | 0.15 | 0.116 | 0.359 | 0.292 | 0.346 (inactive) | -0.132 | -0.189 | 0.489 | 0.901 | 0.249 | 0.636 | 0.163 | 0.0967
Cc1ccc(S[C@]2(C(=O)NCC(F)(F)F)CC(=O)N(Cc3ccccc3C(F)(F)F)[C@@H]2c2ccc(CO)cc2I)cc1 | -0.784 | -0.414 | -2.12 | -0.423 | -0.214 | -0.0944 | 0.0483 | -0.161 | -0.531 | 0.444 | 0.88 | -0.0127 (inactive) | -0.3 | -0.14 | 0.968 | 0.616 | 0.116 | -0.486 | -1.41 | -0.35
COCCOC(=O)N1C(=O)[C@@]2(c3cc(C#CCCO)ccc31)[C@H](C(=O)Nc1nc3ccccc3s1)[C@H]1C(=O)O[C@H](c3ccccc3)[C@H](c3ccccc3)N1[C@@H]2c1ccccc1OCCO | 0.792 | -1.71 | 0.674 | 0.827 | -0.112 | -0.0025 | 0.0469 | -0.588 | 0.811 | 1.45 | 0.623 | 0.0088 (inactive) | 0.436 | 0.297 | 0.542 | 1.22 | 0.627 | 1.29 | 0.524 | 1.14
COc1ccc([Si](C)(C)[C@@H]2[C@@H](CC(=O)N3Cc4ccccc4C[C@H]3CO)O[C@]3(C(=O)N(Cc4cccc(N5C(=O)c6cccc7cccc5c67)c4)c4ccccc43)[C@H]2C)cc1 | 1.21 | -3.68 | 0.98 | 0.937 | 1.46 | -0.0685 | -0.17 | -0.237 | 0.83 | 0.886 | -0.566 | -0.0894 (inactive) | 0.143 | -0.0928 | 0.598 | 1.26 | -0.235 | 0.817 | 1.27 | 1.12
COc1cccc(/C=C/C=O)c1 | 0.105 | -0.56 | 0.402 | 0.0577 | -0.363 | 0.185 | 0.218 | -0.354 | 0.185 | -0.124 | 0.865 | -0.245 (inactive) | 0.147 | 0.142 | -0.124 | 0.155 | -0.12 | -0.146 | 0.552 | -0.52
COc1cc2c(cc1OC)CN(C(=O)[C@@H]1[C@H]3C(=O)O[C@H](c4ccccc4)[C@H](c4ccccc4)N3[C@H](c3ccc(OCCO)cc3)[C@@]13C(=O)Nc1ccccc13)CC2 | 1.44 | -1.68 | 0.351 | 1.04 | 0.0568 | 0.133 | 0.0328 | -0.592 | 1.14 | 1.91 | 0.299 | 0.817 (inactive) | 0.131 | -0.114 | 0.634 | 2.25 | 0.141 | 1.31 | 0.508 | 1.15
